# Results filed as inconclusive are left out. Activity calls are given as the source filed them. The call rests on the fitted dose curve; in most records, active means well fitted inhibition curve with a large enough effect; inconclusive means small, poorly fitted or top-dose-only effect; inactive means flat fitted curve, though single readings scatter.
# Target: Luciferin 4-monooxygenase (Photinus pyralis) (UniProt P08659)
# Experiment: qHTS Assay for Inhibitors of Firefly Luciferase from the GSK Published Protein Kinase Inhibitor Set
# Settings: purified firefly luciferase, luminescence inhibition; series mostly up to 57.5 µM; activity change, negative = inhibition: at the top concentration
# Method in brief: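 Enzyme-level luminescence assay: compounds titrated (about 60uM down to 300pM) into substrate buffer (10uM ATP, 10uM D-luciferin, pH 7.5 Tris acetate with Mg, Tween-20, BSA), then 10nM firefly luciferase added; read after ~5 min.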
# On the % scale 0 is the no-effect control and ±100 the full control effect; potency means the concentration at half of the fitted maximal effect.
# Sequence of Luciferin 4-monooxygenase (Photinus pyralis) (P08659 whole entry, looked up): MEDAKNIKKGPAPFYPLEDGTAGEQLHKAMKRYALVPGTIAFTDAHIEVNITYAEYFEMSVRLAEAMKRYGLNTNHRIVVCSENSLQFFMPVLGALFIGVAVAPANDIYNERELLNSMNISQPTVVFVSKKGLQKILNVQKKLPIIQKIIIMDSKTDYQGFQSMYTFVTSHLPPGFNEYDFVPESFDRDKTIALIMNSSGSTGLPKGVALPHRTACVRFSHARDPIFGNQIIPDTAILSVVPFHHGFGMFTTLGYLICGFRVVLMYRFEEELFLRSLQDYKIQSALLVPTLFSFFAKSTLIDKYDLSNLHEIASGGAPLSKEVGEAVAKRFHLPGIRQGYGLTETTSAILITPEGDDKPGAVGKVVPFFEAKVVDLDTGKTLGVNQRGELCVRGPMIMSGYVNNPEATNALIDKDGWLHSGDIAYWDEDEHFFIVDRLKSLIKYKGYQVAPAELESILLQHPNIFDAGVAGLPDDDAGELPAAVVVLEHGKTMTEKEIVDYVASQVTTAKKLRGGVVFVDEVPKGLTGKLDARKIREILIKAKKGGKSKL
SMILES,Potency,"activity change, negative = inhibition"
c1ccc(Nc2ncc(-c3ccccc3)o2)cc1,0.259 µM (active),–
COc1cc(C)c(N(C)C(=O)CN(C)C)cc1Nc1nc(Nc2cccc(F)c2C(N)=O)c2cc[nH]c2n1,–,-2.27% (inactive)
O=C1NC(=O)C(c2ccc(Cl)cc2)=C1Nc1ccc(Cl)c(C(=O)O)c1,–,-1.4% (inactive)
COC(=O)Nc1nc2ccc(Sc3ccc(NC(=O)Nc4cc(C(F)(F)F)ccc4F)cc3)cc2[nH]1,–,15% (inactive)
COc1ccc2cc(-c3c(-c4ccncc4)nc(-c4ccc(S(C)=O)cc4C)n3C)ccc2c1 (centres undefined),–,-15.7% (inactive)
COc1cc2ncn(-c3cc(OCCc4ccccc4)c(C(N)=O)s3)c2cc1OC,–,0.383% (inactive)
CN(C)c1ccc2[nH]c(O)c(C=Nc3ccc(S(N)(=O)=O)cc3)c2c1,–,-13.5% (inactive)
NS(=O)(=O)c1ccc(N=Nc2c(O)[nH]c3ccc(C(=O)NCCc4cnc[nH]4)cc23)cc1,–,4.63% (inactive)
COc1cc2c(cc1Nc1nc(Nc3ccsc3C(N)=O)c3cc[nH]c3n1)N(C(=O)CN(C)C)CCC2(C)C,–,9.8% (inactive)
COc1cc(N2CCN(C(C)C)CC2)ccc1Nc1nc(Nc2cccc(F)c2C(=O)O)c2cc[nH]c2n1,–,0.459% (inactive)
Cn1c(-c2nonc2N)nc2cnccc21,–,4.48% (inactive)
Fc1ccc(-c2nc3n(c2-c2ccncc2)CCS3)cc1,–,-5.01% (inactive)
CC1=C(C(=O)Nc2ccc3[nH]ncc3c2)C(c2ccc(Cl)c(Cl)c2)CC(=O)N1 (centres undefined),–,7.19% (inactive)
CCN(CC)Cc1ccc(Nc2nccc(-c3cnn4ncccc34)n2)cc1,–,-7.2% (inactive)
C#Cc1cccc(Nc2ncnc3ccc(OCCCCNCCS(C)(=O)=O)cc23)c1,–,7.77% (inactive)
Cc1nc(-c2ccccc2)n2nc(NCCCN3CCOCC3)ncc12,–,-1.42% (inactive)
CN(C)c1cc2c(Nc3ccc4c(cnn4Cc4ccccc4)c3)ncnc2cn1,–,-7.49% (inactive)
Nc1nc(-c2ccccn2)c(-c2ccc3ncccc3n2)s1,32.6 µM (active),–
NS(=O)(=O)c1ccc(-c2ccc3c(NC(=O)C4CC4)n[nH]c3c2)cc1,–,-13.7% (inactive)

# — PubChem BioAssay AID652016 (National Center for Advancing Translational Sciences (NCATS), 2013)
